From PubChem BioAssay
TrxR1 substrate – substrates of rat thioredoxin reductase 1 | purified TrxR1 substrate turnover, NADPH consumption readout | Potency, µM (doses to about 114 µM), for the others: top-dose activity change, negative = substrate turnover | 0.01% of 390,000 active | AID 588456 | O89049; further: nearly all actives have a fitted effect of over 50% in size
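Rat TrxR1, dispensed at 90 nM, was prereduced with 400 uM NADPH (final) for 5 min at ~22 deg C, then incubated with compound 15 min before 400 uM selenite. A first-read NADPH fluorescence drop versus no-compound background flagged substrates.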
PLK1 PBD block – inhibitors of human PLK1 polo-box domain binding. Potency, µM, inactives show max response, negative = inhibition, usual class: inhibitors. 2.8% of 360,000 active. Plk1 PBD binding of FITC phosphopeptide, fluorescence polarization. P53350. AID 720504; further: series mostly up to about 57 µM; nearly all actives have a fitted effect of over 65% in size
Target sequence (P53350 whole entry, looked up, the tested form may be a part): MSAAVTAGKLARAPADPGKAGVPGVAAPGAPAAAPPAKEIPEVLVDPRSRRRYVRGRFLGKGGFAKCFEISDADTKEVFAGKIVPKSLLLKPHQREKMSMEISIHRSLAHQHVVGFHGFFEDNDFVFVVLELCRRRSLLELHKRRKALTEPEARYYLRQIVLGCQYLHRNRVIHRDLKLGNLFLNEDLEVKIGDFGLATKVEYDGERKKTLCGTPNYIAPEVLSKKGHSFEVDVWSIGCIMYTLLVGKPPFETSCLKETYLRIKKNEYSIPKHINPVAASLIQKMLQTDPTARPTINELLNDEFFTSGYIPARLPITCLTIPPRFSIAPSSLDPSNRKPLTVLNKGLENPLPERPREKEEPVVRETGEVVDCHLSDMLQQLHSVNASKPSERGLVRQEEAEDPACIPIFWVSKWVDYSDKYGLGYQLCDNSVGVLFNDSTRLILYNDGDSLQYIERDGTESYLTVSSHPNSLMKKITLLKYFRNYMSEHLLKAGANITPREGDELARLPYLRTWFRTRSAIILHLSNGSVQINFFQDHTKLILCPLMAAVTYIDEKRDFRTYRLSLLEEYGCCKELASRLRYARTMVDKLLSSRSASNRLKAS
IDH1 R132H inh – inhibitors of human mutant IDH1 R132H. Potency, µM (series often up to 76.6 µM), for the others: top-dose activity change, negative = inhibition, usual class: inhibitors. 0.093% of 390,000 active. IDH1-R132H enzyme, NADPH consumption, diaphorase/resazurin fluorescence. O75874; further: nearly all actives have a fitted effect of over 65% in size
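IDH1-R132H (0.5 ug/mL) preincubated 30 min with compound, then NADPH (0.016 mM) and alpha-KG (2 mM) added; 80 min at RT, pH 7.5. Remaining NADPH coupled via diaphorase/resazurin to fluorescence (540/590 nm); concentration-response curves normalized to no-enzyme control.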
rTrxR1 inhibitor – rat TrxR1 inhibition. O89049. recombinant rTrxR1, NADPH fluorescence consumption, selenite substrate. Potency, µM (titrated, usually from 114 µM), for inactives: at the top dose activity change, negative = inhibition, actives largely listed as inhibitors. 1% of 390,000 active; further: nearly all actives have a fitted effect of over 65% in size
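Rat TrxR1 (90 nM in the dispensed reagent) was pre-reduced with 400 uM NADPH for 5 min at room temperature, then incubated with compound for 15 min. After 400 uM selenite was added, NADPH fluorescence (Ex 340/Em 450 nm) was followed for 8 min.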
Sfp inh – blocks B. subtilis Sfp PPTase activity; Q9F4F7; Potency, µM, without a hit: largest response in the series, negative = inhibition, usual class: inhibitors; 3.5% of 310,000 active; AID 1490; Biochemical Sfp PPTase activity, qHTS;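 further: the enzyme is Sfp with the accession as filed and its product quenches rhodamine fluorescence; 0% = enzyme reaction without inhibitor and -100% = no enzyme wells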
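Buffer: 50 mM Hepes-Na pH 7.6, 10 mM MgCl2, 0.01% Nonidet P-40, 0.01% BSA. Enzyme 15 nM, pre-exposed to compound 15 min; substrates then added and fluorescence change tracked over 30 min.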
VDR inhibitor – inhibitors of human vitamin D receptor | P11473 | VDR-SRC2-3 peptide fluorescence polarization, 2 h | Potency, µM, for inactives: max response, negative = inhibition, usual class: inhibitors | 0.93% of 400,000 active | AID 504847
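Inhibition of the VDR/SRC2-3 peptide interaction is quantified by fluorescence polarization. Compounds (23 nl, pintool) incubate with the reagents for 2 hours at ambient room temperature.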
An asterisk follows results filed as active; ? = inconclusive; . = no result given; [ ] = another dose, or the depositor's remark. This is a sample that favours compounds with a hit; in the whole collection about 5.2% have one here. The call rests on the fitted dose curve; in most records, active means well fitted curve in the direction sought with a large enough effect; inconclusive means small, poorly fitted or top-dose-only effect, or another doubt; inactive means no such curve, though single readings can be large; an effect the other way counts as inactive or inconclusive. Unless noted, on the % scale 0 is the no-effect control and ±100 the full control effect; potency means the concentration at half of the fitted maximal effect.

SMILES | TrxR1 substrate | PLK1 PBD block | IDH1 R132H inh | rTrxR1 inhibitor | Sfp inh | VDR inhibitor
COC(=O)C1=C(C)N(c2cc(C)cc(C)c2)/C(=C/c2ccco2)C1=O | -10%[57.1 µM] | -15% | 1% | ? | ? | -6%
Cc1ccc(NC(=O)CCc2nc3cccnc3n2-c2ccccc2)cc1Cl | 3% | . | -9% | 26% | . | -7%
CC(C)Cc1c2c([nH]c(=S)c1C#N)CCCC2 | 4%[0.457 µM] | 27µM* | 6% | -20% | 2µM* | ?
Nc1ccc(-c2nc3ncccc3o2)c(O)c1 | 213% | 1% | 0% | 89µM* | -15% | 8%
Cc1ccc(/C=c2\sc3n(c2=O)CN(c2ccc(Br)cc2)CN=3)o1 | -17% | ? | -1% | ? | 10µM* | -12%
COCCn1c(C)cc(C2=NNC(=NC3CC3)SC2)c1C | 9%[57.1 µM] | -7% | 0% | -40% | 50µM* | -1%
COC(=O)c1ccccc1C(=O)N(Cc1cccnc1)CC1CCCN(C2CCCCC2)C1 (stereo not drawn) | 8% | -6% | 8% | 17% | 14% | 10%
COc1cc(OC)cc(C(=O)NCC(=O)N2CCN(c3ccc(O)cc3)CC2)c1 | 3% | -11% | 0% | 24% | 56µM* | 7%
CCCCn1cnc2c1c(=O)[nH]c(=O)n2CCCC | 3%[57.1 µM] | 12µM* | 4% | 7% | -2% | -8%
COc1ccc2c(c1)nc(SCC(=O)C(C)(C)C)n2C | -7%[57.1 µM] | -15% | 5% | 13% | 56µM* | ?
C(=N\Nc1nncc2ccccc12)/c1ccccn1 | -7% | -11% | -3% | -1% | 10% | 9%
Cc1ccc(NC(=O)/C=C/c2ccc(C)o2)c(C)c1 | -10% | . | -5% | 20µM* | . | -9%
CN(C)c1ccc(C(C(=O)NC2CCCC2)N(C(=O)c2csnn2)C2CC2)cc1 (stereo not drawn) | 10%[0.0914 µM] | -8% | -11% | 0%[57.1 µM] | 9% | -6%
Cc1ccc2cc(CN(C(=O)c3ccco3)c3ccccc3)c(=O)[nH]c2c1 | 6% | -18% | 8% | ? | 28µM* | -17%
Cc1ccc2cc(C3CC(c4ccco4)=NN3C(=O)CCC(=O)O)c(Cl)nc2c1 (stereo not drawn) | -3% | ? | 4% | -11% | 0% | 32µM*
CCOC(=O)c1sc2ncn(CC(=O)Nc3cc(C)cc(C)c3)c(=O)c2c1C | 4%[2.29 µM] | . | 12% | 6% | . | -3%
CCCCc1nc2cc(C(=O)N3CCCCC3C(=O)OC)ccc2o1 (stereo not drawn) | -5% | 27µM* | -1% | 1% | 16% | ?
CC1(C(=O)Nc2ccc3[nH]ncc3c2)CCN1C(=O)C/C=C/c1ccccc1 (stereo not drawn) | . | -5% | . | . | . | .
O=C1C=Cc2cccc3ccc(O)c1c23 | -2%[2.29 µM] | -1% | 5% | 5%[2.29 µM] | . | 3%
O=C(NCCc1ccccc1)/C(=C/c1ccco1)c1ccccc1 | -10% | -12% | 1% | ? | 6.3µM* | -6%
COc1ccc(CC(=O)NNC(=O)CSc2nc(C)c(C)c(=O)[nH]2)cc1 | -6%[57.1 µM] | -14% | 1% | -7%[57.1 µM] | 89µM* | 0%
Cc1csc2c(=O)sc(NC(=O)c3ccco3)nc12 | 5% | -26% | 3% | 12% | 56µM* | -23%
Cc1noc(NS(=O)(=O)c2ccc(NC(=O)C(F)(F)C(F)(F)C(F)(F)F)cc2)c1C | 5% | 0% | 5% | 3% | . | -11%
O=C(/C=C/c1ccccc1)NCCSCc1ccccc1 | -5% | 30µM* | 1% | 4% | ? | ?
CCNC(=O)N(C)c1c(CC)nc2ccc(C(=O)N3CCN(S(=O)(=O)CC)CC3)cn12 | . | -4% | . | . | . | .
SMILES | TrxR1 substrate | PLK1 PBD block | IDH1 R132H inh | rTrxR1 inhibitor | Sfp inh | VDR inhibitor
CCn1c(CNc2nc(-c3ccccc3)cs2)nnc1SCC(=O)NCc1ccco1 | -3% | ? | -2% | ? | 56µM* | ?
Cc1cccc(-c2noc(CCC(=O)NCCc3ccccc3)n2)c1 | -3% | -10% | 1% | 18% | 9% | -7%
COCCCNC(=O)CC1C[C@H](C(=O)N2CCCCC2)[C@@]2(CCc3ccccc3)c3[nH]c4ccc(OC)cc4c3CCN2C1=O (stereo partly drawn) | -10% | ? | -9% | -25% | . | -27%
COc1ncc2ncc(=O)n(CCC#N)c2n1 | . | . | . | . | 8% | 2%
CC(=O)N/C(=C\c1ccccc1)C(=O)OCC(=O)Nc1cc(S(=O)(=O)N(C)C)ccc1C | -7% | -1% | 4% | -8% | . | 1%
CC(C)CCNC(=O)C12CN(Cc3ccccc3)CC1C(c1ccc([N+](=O)[O-])cc1)=NO2 (stereo not drawn) | 9%[57.1 µM] | -5% | -13% | 0% | 14µM* | -10%
Cc1ccc2c(c1)-c1onc(C(=O)N(C)c3cccc(C(F)(F)F)c3)c1CO2 | 5% | . | 25% | 3% | . | 3%
COCCN1CCn2c(nc3cc(NC(=O)c4cccs4)ccc32)C1 | 0% | -13% | 10% | 45µM* | -9% | -32%
COC(=O)c1ccccc1NC(=S)NC(=O)c1ccccc1 | 0% | 27µM* | 2% | ? | ? | -18%
CC1CCc2c(sc(NC(=O)C3CCCO3)c2C#N)C1 (stereo not drawn) | 5%[57.1 µM] | -17% | 4% | 11%[57.1 µM] | 7% | -24%
COc1ccccc1NS(=O)(=O)c1ccc(C)c(NC(=O)NCCCl)c1 | 1% | -14% | 9% | 20% | 89µM* | 12%
Cc1c(C(=O)N2CCCC(C)C2)sc2ncnc(N3CCCCC3C)c12 (stereo not drawn) | -7% | 0% | -8% | -3% | 79µM* | -14%
COc1ccccc1NC(=O)Cc1csc(NC(=S)Nc2ccc(C)cc2)n1 | 4%[57.1 µM] | -12% | -6% | 8.9µM* | ? | -2%
CC[C@]12c3[nH]c4cc(CCC(=O)N(C)C)ccc4c3CCN1C(=O)[C@@H](CC(=O)NCCc1ccccn1)C[C@@H]2C(=O)N1CCN(C(=O)C2CC2)CC1 | 2% | -3% | 12% | -3% | . | -7%
NC(c1csc(Nc2ccc(C(=O)NCCCO)cn2)n1)c1ccccc1Cl (stereo not drawn) | . | -6% | . | . | . | .
O=C(O)C1C2C=CC(C2)C1C(=O)Nc1cccc(F)c1 (stereo not drawn) | 0% | -10% | 0% | 2% | 9% | 6%
COC(=O)CN1C(=O)S/C(=C/c2cc(C)n(C)c2C)C1=O | 3%[57.1 µM] | -6% | 4% | -21%[57.1 µM] | 12% | -20%
CC1=NOC(=O)/C1=C\c1ccc2c(c1)OCO2 | 4% | 2.4µM* | -11% | ? | -27% | 89µM*
Nc1nc(-c2ccc(F)cc2)cc(C(F)(F)F)n1 | 22% | -10% | 3% | 31% | 18% | -10%
CC1(C(=O)NS(=O)(=O)c2ccc(C#N)cc2)CCN1C(=O)C1(c2ccccc2)CC1 (stereo not drawn) | . | 6% | . | . | . | .
Cc1cccc(Cn2c(=O)n(CC3CCC(C(=O)NC(C)C)CC3)c(=O)c3sccc32)c1 (stereo not drawn) | -1%[57.1 µM] | . | -15% | 12%[57.1 µM] | . | -10%
Cc1[nH]c2ccccc2c1C(=O)CN1CCC(C)CC1 | -4% | -29% | -1% | 35µM* | 24% | -14%
